# Inconclusive results are not listed. Unmarked numbers belong to inactive results. The source made the active and inactive calls. Calls come from the whole dose curve; as a rule, active = well fitted inhibition curve with a large enough effect; inconclusive = small, poorly fitted or top-dose-only effect; inactive = no such curve, though single readings can be large or run the other way.
# Assay: Counterscreen qHTS for Identification of Calcium Integrin Binding Protein 1 (CIB1) Competitor
# Conditions: series mostly up to 114 µM; activity, negative = inhibition: at the top concentration
# Excerpt: Assay Provider: Ulhas P. Naik, PhD
# Sidney Kimmel Medical College
# Thomas Jefferson University, Philadelphia, PA
# Primary function of platelets is to maintain hemostasis. At the site of vascular injury, platelets adhere to adhesive proteins such as collagen and von Willebrand factor. Adherent platelets are activated and generate soluble platelet agonists such as thrombin, ADP and thromboxane A2. Following exposure of circulating platelets to these agonists, results in platelet shape change, granule secretion and activation of platelet integrin alphaIIb-beta3. Ligand binding to activated integrin alphaIIb-beta3 triggers outside-in signaling, leading to platelet aggregation, stabilization of platelet plug, and clot retraction. Upon atherosclerotic plaque rupture also causes platelet plug formation, which underlies a number of cardiovascular diseases such as myocardial infraction and stroke. A number of anti-platelet drugs such as aspirin, clopidogrel, prasugrel, vorapaxar, and eptifibatide are currently available to prevent the thrombotic complications. However, these anti-platelet agents have several limitations including inherent variability in individual responses, developing resistance, and serious bleeding side effects. For these reasons they are not suitable for long-term protection. Based on the experiences with current anti-platelet drugs, it appears that the most useful therapeutic approach is to intersect the secondary responses such as integrin outside-in signaling or recruitment of platelets by TxA2 and secreted ADP. Compounds, which can largely preserve the primary hemostatic function of platelets but inhibit secondary response will be most desired therapeutic agents for treatment of cardiovascular disease.
# CIB1 is a calcium integrin binding protein, which specifically interact with the alphaIIb subunit of integrin alphaIIb-beta3. Binding of CIB1 to alphaIIb regulates the outside-in signaling in platelets, which is needed for thrombus stabilization and thrombus growth. […] Therefore, we propose that discovery of a small molecule that can prevent the association of CIB1 and alphaIIb-beta3 will be a potential anti-platelet agent that can block the thrombus formation without undue effect on hemostasis.
# To develop fluorescence polarization (FP) assay using fluorescently labeled alphaIIb peptide and CIB1 protein. Using FP assay characterize the binding affinity, competitive inhibition, and acceptable Z factor (0.5 to1) in order to perform the HTS to identify small molecule compound that can prevent CIB1 binding to platelet integrin alphaIIb-beta3. Active compounds were re-acquired and validated using confirmatory and counterscreens (using 100 nM scrambled peptide).
# [1] Naik MU, Nigam A, Manrai P, et al. CIB1 deficiency results in impaired thrombosis: the potential role of CIB1 in outside-in signaling through integrin alpha IIb beta 3. J Thromb Haemost. 2009;7(11):1906-1914. doi:10.1111/j.1538-7836.2009.03581.
# SEQUENCE No. (1, 2, 3, etc.); […] (e.g., Cells, Incubation, Reagent, etc.); VALUE and DESCRIPTION.
# 1; Reagent; 3 uL; Protein or buffer (4/3x)
# 2; Compound; 46 nL; Control inhibitor / compound library
# 3; Time; 15 min; Room temperature incubation
# 4; Reagent; 1 uL; Fluorescent labeled peptide (4x)
# 5; Time; 1000 rpm; Centrifuge
# 6; Time; 15 min; Room temperature incubation
# 7; Detection; Ex 480/ Em 540; ViewLux Fluorescence Read
# NOTES (numbers refer to sequence above)
# 1; Protein Mixture: C1B1-GST (final concentrations of 1 uM). Buffer composition: 5 mM HEPES pH 7.4, 125 mM NaCl, 5 mM CaCl2, 0.01% Tween20.
# 2; Control Inhibitor: unlabeled peptide (final concentration range 17.4 nM to 572 uM). Compound Library final concentration range 18.3 nM to 114 uM.
# 3; Room temperature incubation.
# 4; Fluorescent Labeled Peptide: FITC-alphaIIb (final concentration of 100 nM). Sequence of Scrambled peptide: Acetyl-[…]-FITC (purity is 95.37%).
# 6; Room temperature incubation.
# […]
# % is set by controls: 0 for no effect and ±100 for the full control effect; potency is the fitted concentration of half-maximal effect.
SMILES,"activity, negative = inhibition",Potency
O=C1CCCC2=C1C1(CCOCC1)N=C(Nc1nc3ccccc3o1)N2,7.29%,
NC(=O)c1ccc(O)c2ncccc12,5.73%,
Cc1cnc(-c2ccccc2C(C)C)nc1NCc1ccc(-c2ccc(F)nc2)cc1,,44.7 µM (active)
Cn1c(NC2=NC3(CCCC3)C3=C(CCCC3=O)N2)nc2ccccc21,-10.7%,
Cc1ccc(S(=O)(=O)Nc2cnccc2C(=O)Nc2nc3ccccc3s2)cc1,11.3%,
CN1CCC(N(Cc2cccs2)c2ccccc2)CC1,7.51%,
O=C1CCCC2=C1C(c1ccncc1)N=C(Nc1nc3ccccc3o1)N2 (stereo not given),-7.67%,
O=C(O)Cc1ccc(CCNS(=O)(=O)c2ccc(Cl)cc2)cc1,13.6%,
CSC(Cc1ccc(Cl)cc1)C(=O)Nc1ccc(Cl)cc1C(=O)O (stereo not given),3.41%,
C[C@H](Cc1ccc(O)c(O)c1)[C@@H](C)Cc1ccc(O)c(O)c1,,12.6 µM (active)
CC(C)(C)c1ccc(SC2=NS(=O)(=O)c3ccccc32)cc1,10.5%,
COc1ccccc1Nc1cc2ccccc2c(=O)[nH]1,,35.5 µM (active)
O=c1c(O)c(-c2ccc(O)c(O)c2)oc2cc(O)cc(O)c12,,inactive
COc1cc(C(=O)NS(=O)(=O)c2ccccc2C)ccc1Cc1cn(C)c2ccc(NC(=O)OC3CCCC3)cc12,37.6%,
CC(O)c1ccc(-c2ccc3ncnc(N4CCOCC4)c3c2)o1 (stereo not given),-5.68%,
NC(=O)c1ncn([C@@H]2O[C@H](CO)[C@@H](O)[C@@H]2O)c1O,-9.27%,
Cn1cnc(-c2nccc3c(=O)[nH]c(OCCCC(F)(F)F)nc23)c1,-20.2%,
COC(=O)c1ccc2c(c1)S(=O)(=O)N=C2Sc1cc(C)ccc1C,-4.21%,
Cc1cc(NS(=O)(=O)c2ccc(NC(=O)Cc3ccc(F)c(Cl)c3)cc2)no1,-12.5%,
NC[C@H](O)c1ccc(O)c(O)c1,,inactive

SMILES,"activity, negative = inhibition",Potency
Oc1c(Cl)cc(Cl)c(Cl)c1Cc1c(O)c(Cl)cc(Cl)c1Cl,87.1%,
Oc1cccc2c(-c3nn[nH]n3)ccnc12,-28.8%,
COc1ccc(NC(=O)c2[nH]c(C)c(C(C)=O)c2C)cc1[S+](=O)([O-])Nc1ccccc1C#N,-11%,
N#Cc1cnc(NS(=O)(=O)c2ccc(NC(=O)Cc3ccc(F)c(Cl)c3)cc2)s1,2.29%,
CN(C(=O)c1cccs1)c1cccnc1,,44.7 µM (active)
CC(=O)Nc1sc2c(c1-c1nc3ccccc3s1)CNC2,-7.25%,
CCOc1ccc(CCNC(=O)c2ccc(N3N=C(C)CC3=O)cc2)cc1OCC,-10.4%,
O=C1CCCC2=C1C(c1ccn[nH]1)N=C(Nc1nc3ccccc3o1)N2 (stereo not given),-21.7%,
CN1CCc2cccc3c2[C@H]1Cc1ccc(O)c(O)c1-3,-18.5%,
CCc1oc2ccccc2c1C(=O)c1cc(Br)c(O)c(Br)c1,49.1%,
Cc1ccc(S(=O)(=O)Nc2ccc(Br)cc2C(=O)Nc2nc(-c3ccccc3)cs2)cc1,197%,
O=S(=O)(Nc1nc2ccccc2s1)c1ccc(NCc2ccc(Br)cc2O)cc1,-7.61%,
C=Cc1c(C)c2cc3[nH]c(cc4nc(cc5nc(cc1[nH]2)C(C)=C5CCC(=O)O)C(CCC(=O)O)=C4C)c(C)c3C=C,,25.1 µM (active)
O=C(O)c1ccc(O)c2ncc(-c3n[nH]nc3-c3ccccc3)cc12,,inactive
O=C(NC(c1ccco1)c1cc(Cl)c2cccnc2c1O)c1cccs1 (stereo not given),82.3%,
N#Cc1cnc(NS(=O)(=O)c2ccc(NC(=O)Cc3ccc(Cl)c(Cl)c3)cc2)s1,17.8%,
O=C1CCCC2=C1C(c1[nH]ncc1Cl)N=C(Nc1nc3ccccc3o1)N2 (stereo not given),-16.6%,
C[C@@H](NCc1cc2ccccc2[nH]1)c1cccc2ccccc12,-14.1%,
Cc1cc(=O)oc2cc(SC3=NS(=O)(=O)c4ccccc43)ccc12,-9.31%,
Nc1ccc(CNc2ccc([S+](=O)([O-])Nc3nccs3)cc2)c(O)c1,,50.1 µM (active)

# — PubChem BioAssay AID1508619 (National Center for Advancing Translational Sciences (NCATS), 2020)
